# Laboratory results taken from PubChem BioAssay (Tox21).
# Records with an inconclusive call do not appear. The source made the active and inactive calls. Calls follow the shape of the dose curve; as a rule, active = well fitted inhibition curve with a large enough effect in the signal ratio in the repeat runs (not every such curve was filed as active); inconclusive = weak or mixed curves, or effect the other way; inactive = no such curve, though single readings can be large or run the other way; the % refers to the signal ratio.
# Molecular target: Estrogen receptor beta (Homo sapiens) (UniProt Q92731)
# Sequence (Q92731 whole entry, looked up): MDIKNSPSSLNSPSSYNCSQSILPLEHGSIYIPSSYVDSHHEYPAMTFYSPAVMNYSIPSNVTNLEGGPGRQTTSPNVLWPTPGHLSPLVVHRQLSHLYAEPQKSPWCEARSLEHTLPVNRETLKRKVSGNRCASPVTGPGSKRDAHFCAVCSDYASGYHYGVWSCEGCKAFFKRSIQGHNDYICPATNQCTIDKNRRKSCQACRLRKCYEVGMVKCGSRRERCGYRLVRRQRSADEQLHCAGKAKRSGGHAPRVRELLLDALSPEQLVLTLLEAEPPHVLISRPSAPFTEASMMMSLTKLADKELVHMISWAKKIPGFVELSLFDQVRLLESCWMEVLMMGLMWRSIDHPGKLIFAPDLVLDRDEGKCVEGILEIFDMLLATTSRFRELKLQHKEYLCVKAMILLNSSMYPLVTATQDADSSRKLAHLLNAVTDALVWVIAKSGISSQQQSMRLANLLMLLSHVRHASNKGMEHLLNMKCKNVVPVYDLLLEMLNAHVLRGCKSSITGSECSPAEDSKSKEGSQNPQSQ
# Assay: qHTS assay to identify small molecule antagonists of the estrogen receptor beta (ER-beta) signaling pathway (AID 1259378)
# Settings: ER-beta-UAS-bla HEK293T, beta-lactamase FRET ratio, 16 h; series mostly up to 92.4 µM; activity, negative = inhibition: at the top concentration
# Procedure, shortened: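 ER-beta-UAS-bla HEK293T cells in 2% charcoal-stripped FBS medium treated with compound plus 1nM final 17-beta-estradiol for 16 hr at 37C. Beta-lactamase reporter read by FRET substrate fluorescence after 2 hours at room temperature.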
# % is scaled to controls: 0 for no effect and ±100 for the full control effect.
row,SMILES,"activity, negative = inhibition"
1,CCOC(=O)CC(=O)c1ccccc1,3.03% (inactive)
2,O=S(=O)(O)CCN1CCN(CCO)CC1,-6.12% (inactive)
3,CC(COC(C)(C)C)OCCCO (configuration not stated),-3.84% (inactive)
4,O=C(O)c1ccc(Cl)cc1Cl,8.09% (inactive)
5,CC(C)CCCCOC(=O)c1ccccc1C(=O)OCCCCC(C)C,-23.5% (inactive)
6,COc1ccc(-c2cc(=O)c3c(O)cc(O[C@@H]4O[C@H](CO[C@@H]5O[C@@H](C)[C@H](O)[C@@H](O)[C@H]5O)[C@@H](O)[C@H](O)[C@H]4O)cc3o2)cc1O,-0.0252% [at 42.5 µM] (inactive)
7,CC(C)N(c1ccccc1)C(C)C,-0.397% (inactive)
8,O=Cc1ccc(Cl)c(Cl)c1,1.43% (inactive)
9,CC(C)=CCOC(=O)c1ccccc1,5.37% (inactive)
10,CCC(C=O)CC,6.53% (inactive)
11,CC(N)C(=O)OC(C)(C)Cc1ccc(Cl)cc1 (configuration not stated),3.98% [at 42.5 µM] (inactive)
12,Nc1nnc(-c2cccc(Cl)c2Cl)c(N)n1,-0.579% [at 42.5 µM] (inactive)
13,CC1(C)S[C@@H]2[C@H](N=CN3CCCCCC3)C(=O)N2[C@H]1C(=O)O,-4.65% [at 42.5 µM] (inactive)
14,C#CC(C)N(C)C(=O)Nc1ccc(Cl)cc1 (configuration not stated),-24.4% (inactive)
15,O=S(=O)(O)c1cc(O)c2ccc(Nc3ccccc3)cc2c1,-26% (inactive)
16,CCCC/C=C\CCCCCCCCCC=O,9.24% (inactive)
17,C[C@@H](Oc1ccc(CNC(=O)c2cccnc2Oc2ccc3c(c2)OCO3)c(F)c1)C(=O)O,0.517% (inactive)
18,COc1cc(C(=S)N2CCOCC2)cc(OC)c1OC,3.26% [at 42.5 µM] (inactive)
19,Cc1ccsc1/C=C/C1=NCCCN1C,12.2% [at 42.5 µM] (inactive)

row,SMILES,"activity, negative = inhibition"
1,OCCCCC(O)CO (configuration not stated),9.24% (inactive)
2,NNc1nnc(NN)c2ccccc12,1.92% [at 42.5 µM] (inactive)
3,CC(CN)CC(C)(C)CCN (configuration not stated),1.97% [at 240 µM] (inactive)
4,CCCCCCCCCCCCCC,2.9% (inactive)
5,O=P(O)(O)OP(=O)(O)O,16.8% (inactive)
6,CC(=O)CCCCn1c(=O)c2c(ncn2C)n(C)c1=O,-1.1% [at 42.5 µM] (inactive)
7,CC(=O)N[C@@H](CCC(=O)O)C(=O)O,4.95% [at 42.5 µM] (inactive)
8,Cc1ccccc1OCC(O)CO (configuration not stated),23.7% [at 42.5 µM] (inactive)
9,C=C1CC/C=C(\C)CC[C@@H]2[C@@H]1CC2(C)C,17% (inactive)
10,CCCOC(OCCC)OCCC,1.36% (inactive)
11,CN(C)c1ccc(C=O)cc1,-14.2% (inactive)
12,c1ccc2c(c1)ccc1c3ccccc3ccc21,2.34% [at 42.5 µM] (inactive)
13,NCCS,0.641% [at 42.5 µM] (inactive)
14,COCCOCCOCCOCCOCCO,8.12% (inactive)
15,O=C1CC(c2ccc(Cl)cc2)CC(=O)N1,5.1% [at 42.5 µM] (inactive)
16,O=C1CCCC(=O)O1,-9.48% (inactive)
17,CC(=O)Nc1ccc(S(=O)(=O)Cl)cc1,3.79% (inactive)
18,CCCCN,0.125% [at 42.5 µM] (inactive)
